# Laboratory results from PubChem BioAssay AID1159580 (chemical genetic matrix, 2015).
# Out of some 5,500 compounds screened, about 2,000 (36%) were called active. Roughly 18% stayed inconclusive and do not appear here. Some of the results follow. A number with no mark means an inactive call. No stated cut-off is given here; in the data, active means normalized growth mostly below about 0.91 (no sharp cut-off); inconclusive means no clear call, values can overlap the other calls; inactive means mostly above about 0.92.
# Assay: chemical genetic growth profiling, strain panel (AID 1159580);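 further: tested at 20 µM; growth read once vehicle control cultures reached saturation at 30 °C; 1 = growth at the plate median or of vehicle wells; lower values mean less growth of the strain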
# Settings: S. cerevisiae deletion strains, growth OD
# [1] = locus YAL013W, strain DEP1, hits give low values
# [2] = locus YAL040C, strain CLN3, hits give low values
# [3] = locus YDR363W, strain ESC2, hits give low values
# [4] = locus YER002W, strain NOP16, hits give low values
# [5] = locus YGR078C, strain PAC10, hits give low values
# [6] = locus YGR229C, strain SMI1, hits give low values
# [7] = locus YJR075W, strain HOC1, hits give low values
# [8] = locus YMR263W, strain SAP30, hits give low values
# [9] = locus YNL153C, strain GIM3, hits give low values
# [10] = locus YNL175C, strain NOP13, hits give low values
# [11] = locus YNL197C, strain WHI3, hits give low values
# [12] = locus YNL224C, strain SQS1, hits give low values
# [13] = locus YOR083W, strain WHI5 (second series), hits give low values
# [14] = locus YPL055C, strain LGE1, hits give low values
# [15] = locus YDL101C, strain DUN1, hits give low values
# [16] = locus YHR030C, strain SLT2, hits give low values
# [17] = locus YPL241C, strain CIN2, hits give low values
smiles,measurement,setting,value
NCCCCNS(=O)(=O)c1cccc2c(Cl)cccc12,normalized growth,[1],1.01
same,normalized growth,[2],1.02
same,normalized growth,[3],1.01
same,normalized growth,[4],1.01
same,normalized growth,[5],1.01
same,normalized growth,[6],1.04
same,normalized growth,[7],0.989
same,normalized growth,[8],1.01
same,normalized growth,[9],0.993
same,normalized growth,[10],1
same,normalized growth,[11],1
same,normalized growth,[12],0.995
same,normalized growth,[13],1.02
same,normalized growth,[14],1.01
N=c1ccc2nc3c(Cl)c4c(c(Cl)c3oc-2c1S(=O)(=O)O)Nc1ccc(N)c(S(=O)(=O)O)c1O4,normalized growth,"locus YAR019C, strain CDC15, hits give low values",1.01
same,normalized growth,"locus YBL105C, strain PKC1, hits give low values",1.01
same,normalized growth,"locus YBR135W, strain CKS1, hits give low values",1.01
same,normalized growth,"locus YBR136W, strain MEC1, hits give low values",1.01
same,normalized growth,"locus YBR160W, strain CDC28, hits give low values",1.01
same,normalized growth,"locus YDL017W, strain CDC7, hits give low values",1.02
same,normalized growth,"locus YDL028C, strain MPS1, hits give low values",1.01
same,normalized growth,[15],1.01
same,normalized growth,"locus YDL108W, strain KIN28, hits give low values",1.01
same,normalized growth,"locus YDL132W, strain cdc53, hits give low values",1
same,normalized growth,"locus YDL214C, strain PRR2, hits give low values",1.02
same,normalized growth,"locus YDR052C, strain DBF4, hits give low values",1.01
same,normalized growth,"locus YDR054C, strain cdc34, hits give low values",1
same,normalized growth,"locus YDR226W, strain ADK1, hits give low values",0.993
same,normalized growth,"locus YDR477W, strain SNF1, hits give low values",1.01
same,normalized growth,"locus YER123W, strain YCK3, hits give low values",1.01
same,normalized growth,"locus YER133W, strain GLC7, hits give low values",0.992
same,normalized growth,"locus YFL009W, strain cdc4, hits give low values",0.997
same,normalized growth,"locus YFL029C, strain CAK1, hits give low values",1
same,normalized growth,"locus YFR003C, strain YPI1, hits give low values",1.01
same,normalized growth,"locus YFR019W, strain FAB1, hits give low values",0.993
same,normalized growth,"locus YFR028C, strain CDC14, hits give low values",1.01
same,normalized growth,"locus YGR040W, strain KSS1, hits give low values",1.02
same,normalized growth,"locus YGR052W, strain FMP48, hits give low values",1.09
same,normalized growth,"locus YGR092W, strain DBF2, hits give low values",1.03
same,normalized growth,[16],0.962
same,normalized growth,"locus YHR079C, strain IRE1, hits give low values",0.995
same,normalized growth,"locus YHR082C, strain KSP1, hits give low values",1.16
same,normalized growth,"locus YHR205W, strain SCH9, hits give low values",1
same,normalized growth,"locus YIL147C, strain SLN1, hits give low values",1.01
same,normalized growth,"locus YJL095W, strain BCK1, hits give low values",1.06
same,normalized growth,"locus YJL128C, strain PBS2, hits give low values",1
same,normalized growth,"locus YJL157C, strain FAR1, hits give low values",0.994
same,normalized growth,"locus YJR016C, strain ILV3, hits give low values",1.02
same,normalized growth,"locus YJR066W, strain TOR1 (second series), hits give low values",0.981
same,normalized growth,"locus YJR066W, strain TOR1, hits give low values",1.14
same,normalized growth,"locus YKL048C, strain ELM1, hits give low values",1.01
same,normalized growth,"locus YKL067W, strain YNK1, hits give low values",1.01
same,normalized growth,"locus YKL101W, strain HSL1, hits give low values",1.02
same,normalized growth,"locus YKL193C, strain SDS22, hits give low values",1.01
same,normalized growth,"locus YKL203C, strain TOR2, hits give low values",1.06
same,normalized growth,"locus YLR113W, strain HOG1, hits give low values",1.06
same,normalized growth,"locus YLR133W, strain CKI1, hits give low values",1.01
same,normalized growth,"locus YLR403W, strain SFP1, hits give low values",0.975
same,normalized growth,"locus YML070W, strain DAK1, hits give low values",1.02
same,normalized growth,"locus YMR001C, strain CDC5, hits give low values",1.01
same,normalized growth,"locus YMR205C, strain PFK2 (second series), hits give low values",1.02
same,normalized growth,"locus YMR277W, strain FCP1, hits give low values",1.01
same,normalized growth,"locus YNL006W, strain LST8, hits give low values",1
same,normalized growth,"locus YNL020C, strain ARK1, hits give low values",1.02
same,normalized growth,"locus YNL161W, strain CBK1, hits give low values",0.998
same,normalized growth,"locus YNL183C, strain NPR1, hits give low values",1.11
same,normalized growth,"locus YNL207W, strain RIO2, hits give low values",1.02
same,normalized growth,"locus YNL222W, strain SSU72, hits give low values",1.01
same,normalized growth,"locus YNL307C, strain MCK1 (second series), hits give low values",1.01
same,normalized growth,"locus YOL078W, strain AVO1, hits give low values",1.01
same,normalized growth,"locus YOL136C, strain PFK27, hits give low values",1
same,normalized growth,"locus YOR061W, strain CKA2, hits give low values",1.02
same,normalized growth,"locus YOR119C, strain RIO1, hits give low values",1.08
same,normalized growth,"locus YOR231W, strain MKK1, hits give low values",1.04
same,normalized growth,"locus YOR329C, strain SCD5, hits give low values",1.01
same,normalized growth,"locus YPL031C, strain PHO85, hits give low values",1.01
same,normalized growth,"locus YPL153C, strain RAD53, hits give low values",1.01
same,normalized growth,"locus YPL204W, strain HRR25, hits give low values",1
same,normalized growth,"locus YPL209C, strain IPL1, hits give low values",1.01
same,normalized growth,"locus YPL256C, strain CLN2, hits give low values",0.998
same,normalized growth,"locus YPR025C, strain CCL1, hits give low values",1.01
same,normalized growth,"locus YPR106W, strain ISR1, hits give low values",1.02
same,normalized growth,"locus YPR111W, strain DBF20, hits give low values",1
same,normalized growth,"strain NNK1, hits give low values",1.03
same,normalized growth,"strain TSCII, hits give low values",1
O=C(c1cc(O)c(O)c([N+](=O)[O-])c1)c1ccccc1F,normalized growth,[2],0.964
same,normalized growth,"locus YCL061C, strain MRC1 (second series), hits give low values",0.953
same,normalized growth,[3],0.98
same,normalized growth,[4],0.978
same,normalized growth,[5],0.977
same,normalized growth,[6],0.886
same,normalized growth,"locus YMR307W, strain GAS1, hits give low values",0.966
same,normalized growth,[10],0.985
same,normalized growth,[11],0.97
same,normalized growth,[12],0.969
same,normalized growth,[13],0.996
same,normalized growth,[17],0.99
O=C(NNC(=O)c1ccccc1[N+](=O)[O-])c1ccc(Cl)cc1,normalized growth,[1],1.02
same,normalized growth,"locus YBR229C, strain ROT2, hits give low values",1.03
same,normalized growth,"locus YCL061C, strain MRC1, hits give low values",1.02
same,normalized growth,[15],0.981
same,normalized growth,"locus YDR150W, strain NUM1, hits give low values",0.904
same,normalized growth,"locus YEL061C, strain CIN8, hits give low values",1.01
same,normalized growth,[5],0.995
same,normalized growth,[16],1.14
same,normalized growth,"locus YHR087W, strain rtc3, hits give low values",0.994
same,normalized growth,"locus YJL187C, strain SWE1, hits give low values",1
same,normalized growth,"locus YJR043C, strain POL32, hits give low values",0.869 (active)
same,normalized growth,[7],0.991
same,normalized growth,"locus YKL190W, strain CNB1, hits give low values",1.01
same,normalized growth,"locus YLR039C, strain RIC1, hits give low values",1.03
same,normalized growth,"locus YLR058C, strain SHM2 (second series), hits give low values",1.01
same,normalized growth,"locus YLR085C, strain ARP6, hits give low values",1.05
same,normalized growth,"locus YLR262C, strain YPT6, hits give low values",1.01
same,normalized growth,"locus YML094W, strain GIM5, hits give low values",1.02
same,normalized growth,"locus YMR219W, strain ESC1, hits give low values",1.02
same,normalized growth,[8],0.91
same,normalized growth,[9],0.993
same,normalized growth,"locus YNL298W, strain CLA4 (second series), hits give low values",1.04
same,normalized growth,"locus YNL322C, strain KRE1, hits give low values",1.01
same,normalized growth,"locus YNR030W, strain Alg12, hits give low values",1.03
same,normalized growth,"locus YOL006C, strain TOP1, hits give low values",1.13
same,normalized growth,[14],0.9
same,normalized growth,[17],1.03
same,normalized growth,"locus YPR135W, strain CTF4, hits give low values",1.16
